Measurements taken from PubChem BioAssay AID652057 (Broad Institute, 2013).
Hit rate of the full screen: of about 1,400 compounds, about 1,000 (71%) were called active. So high a share suggests a set chosen from earlier hits. A selection follows. Potency and affinity values are given separately. Values without a mark were called inactive. No rule for the calls is given here.

Assay: inhibitors of HIV Env-driven cell fusion, dose response, cherry-pick (AID 652057)
Details: HeLa-JRFL Env/CEM21 cell fusion, luciferase; series mostly up to 35 µM; activity change, negative = inhibition: at the top concentration

| SMILES | activity change, negative = inhibition |
| --- | --- |
| COc1ccc(/C=C/c2nc(S(=O)(=O)c3ccccc3)c(NCCCN(C)C)o2)cc1OC | -16.3% [at 16 µM] |
| CC(C)(C)c1ccc(-n2ncc3c2CCCC3NC(=O)CN2CCCC2=O)cc1 (stereo unspecified) | -6.82% |
| C[C@H]1CN([C@@H](C)CO)C(=O)c2cc(NS(=O)(=O)c3ccc(F)cc3)ccc2O[C@H]1CN(C)S(=O)(=O)c1ccc(F)cc1 | 12.1% |
| Cc1noc(C)c1S(=O)(=O)N(C)C[C@H]1Oc2ccc(NC(=O)Nc3ccccc3)cc2CC(=O)N([C@H](C)CO)C[C@H]1C | 2.68% |
| Cc1ccc(OCCN2CCN(c3ncnc4sc(C)c(C)c34)CC2)cc1 | -25.9% |
| Cc1onc(-c2ccccc2)c1C(=O)OCCOc1cccc(Cl)c1 | -2.52% |
| COC(=O)C1CCN(C(=O)COC(=O)c2cc(S(=O)(=O)N3CCOCC3)ccc2C)CC1 | -2.73% |
| Nc1ccc(S(=O)(=O)c2ccc(N3CCOCC3)c(N)c2)cc1 | -0.63% |
| O=C(C[C@@H]1CC[C@@H](NC(=O)c2ccncc2)[C@H](CO)O1)NCCc1ccncc1 | 6.53% |
| O=C(O)C[C@@H]1CC[C@@H](NC(=O)c2ccncc2)[C@H](CO)O1 | 10.2% |
| CN(C)CC(=O)Nc1ccc2c(c1)[C@H]1C[C@H](CC(=O)NCc3cccc(F)c3)O[C@@H](CO)[C@H]1O2 | 7.88% |
| O=C(c1cccc(S(=O)(=O)N2CCN(c3ccccc3)CC2)c1)N1CCCC(C(F)(F)F)C1 (stereo unspecified) | -16.8% |
| Cc1ccccc1S(=O)(=O)NC(=O)C1(C)CCN1C(=O)CCc1ccc(Cl)cc1Cl (stereo unspecified) | 4.53% |
| Cn1cc(S(=O)(=O)N2CCOCC2)cc1C(=O)Nc1cccc(Cl)c1 | -2.31% |
| O=C(Nc1cccc(F)c1)N[C@@H]1CC[C@H](CCNS(=O)(=O)c2cccc(Cl)c2)O[C@H]1CO | -2.87% |
| O=C(Nc1cccc(F)c1)N[C@H]1CC[C@@H](CCNS(=O)(=O)c2cccc(Cl)c2)O[C@H]1CO | 10.6% |
| COc1cccc(S(=O)(=O)N2CC3(CN(C(=O)Nc4cccc(F)c4)[C@H](CO)c4[nH]c5cc(OC)ccc5c43)C2)c1 | 31.9% [at 16 µM] |
| CC(C)OCCCn1c(=S)[nH]c2ccc(N3CCOCC3)cc2c1=O | -19.3% |
| CN(C)CC(=O)Nc1ccc2c(c1)[C@H]1C[C@@H](CC(=O)NCCc3ccccc3)O[C@H](CO)[C@H]1O2 | -6.39% [at 30 µM] |
| Cn1cccc1C(=O)OCC(=O)NCCc1ccc(S(N)(=O)=O)cc1 | -3.08% |
| O=C(Nc1nc(-c2ccc3c(c2)OCO3)cs1)c1ccncc1 | 19.8% |
| CC1Cc2cc(-c3csc(NC(=O)Cc4cccs4)n3)ccc2N1S(C)(=O)=O (stereo unspecified) | 3.57% |

| SMILES | activity change, negative = inhibition |
| --- | --- |
| CS(=O)(=O)N1CCN(c2ccccc2NC(=O)C(c2ccccc2)c2ccccc2)CC1 | -35.7% |
| CCCNC(=O)C[C@H]1C[C@H]2c3cc(NC(=O)CN(C)C)ccc3O[C@H]2[C@H](CO)O1 | -3.46% |
| c1csc(-c2csc3ncnc(NCCCN4CCOCC4)c23)c1 | -29.8% |
| Clc1ccc(OCCN2CCN(c3ncnc4sccc34)CC2)cc1 | -19% |
| Cc1cccc(C)c1NC(=O)N1CCN(c2nc3ccccc3s2)CC1 | -9.77% |
| C[C@@H]1CN([C@H](C)CO)C(=O)c2cc(NC(=O)Nc3ccccc3)ccc2O[C@@H]1CN(C)S(=O)(=O)c1ccccc1 | 47.9% |
| Cc1nnc(SC(=O)N2c3ccccc3Sc3ccccc32)s1 | 119% |
| Cc1ccc(S(=O)(=O)N(C)C[C@@H]2Oc3cc(C#CC4CCCC4)ccc3S(=O)(=O)N([C@H](C)CO)C[C@H]2C)cc1 | -29.5% |
| O=C(C[C@@H]1C[C@H]2c3cc(NC(=O)NC4CCCCC4)ccc3O[C@H]2[C@@H](CO)O1)NCc1ccncc1 | 11.5% |
| O=C(C[C@H]1C[C@H]2c3cc(NC(=O)Cc4ccncc4)ccc3O[C@H]2[C@@H](CO)O1)NCc1ccncc1 | -10.2% |
| O=C(NNC(=O)C(c1ccccc1)c1ccccc1)c1ccccn1 | -5.19% |
| O=C(COC(=O)c1ncc(Cl)c(Cl)c1Cl)NCc1cccs1 | -16.5% |
| CN(Cc1cccs1)c1ncnc2sccc12 | -2.6% |
| COc1ccc(-c2cn3c(C)c(C(=O)Nc4cccc(NC(C)=O)c4)sc3n2)cc1 | 13% [at 16 µM] |
| O=C1COc2ccc(-c3csc(=Nc4ccc(OC(F)F)cc4)n3CC3CCCO3)cc2N1 (stereo unspecified) | -33% |
| CCc1ccc(-c2nc(CN3CCC(C(=O)NCCc4ccc(OC)c(OC)c4)CC3)c(C)o2)cc1 | 15.1% |
| CC(NNC(=S)N1CCCCCC1)c1ccc2ccccc2n1 (stereo unspecified) | -25.8% |
| CCN1C(=O)[C@H]2[C@@H](c3ccc(C(F)(F)F)cc3)N[C@]3(CCCN(Cc4ccccc4)C3=O)[C@H]2C1=O | -5.82% |
| O=C(Cn1ncc2c(=O)oc3ccccc3c21)N1CCC(N2CCCCC2)CC1 | -4.21% |
| COc1ccc(CCNC(=O)C2CCCN(Cc3nc(-c4cccc(Cl)c4)oc3C)C2)cc1OC (stereo unspecified) | -27.2% |
| C[C@@H]1CN([C@H](C)CO)C(=O)c2cccc(NC(=O)c3ccncc3)c2O[C@@H]1CN(C)Cc1ccc(C(=O)O)cc1 | 5.08% |
| C[C@@H]1CN([C@H](C)CO)C(=O)c2cccc(NC(=O)c3cnccn3)c2O[C@H]1CN(C)Cc1ccccc1 | -21.7% |

| SMILES | activity change, negative = inhibition |
| --- | --- |
| CCCNC(=O)C[C@@H]1C[C@H]2c3cc(NC(=O)Cc4ccncc4)ccc3O[C@H]2[C@H](CO)O1 | 45% |
| COC(=O)c1ccc(C(=O)NC2CCCc3c2cnn3-c2ccc(C)c(C)c2)cc1 (stereo unspecified) | 66.7% |
| COc1ccccc1N1CCN(Cc2ccc(O)c3ncccc23)CC1 | 30% |
| CC1CCCN(C(=O)c2ccc(S(=O)(=O)N3CCC(c4nc5ccccc5s4)CC3)cc2)C1 (stereo unspecified) | -13.8% |
| O=C(Nc1ccc(S(=O)(=O)N2CCN(Cc3ccccc3)CC2)cc1)c1cnccn1 | -11.9% |
| COc1cccc(S(=O)(=O)N[C@H]2CC[C@@H](CCN)O[C@@H]2CO)c1 | 30.6% [at 16 µM] |
| O=C(Cc1ccccc1)N[C@@H]1C=C[C@H](CC(=O)N2CCCCC2)O[C@@H]1CO | 6.07% |
| COc1cccc(S(=O)(=O)N[C@@H]2CC[C@H](CCN)O[C@H]2CO)c1 | 0.746% |
| COc1ccc(S(=O)(=O)N[C@@H]2C=C[C@H](CC(=O)N3CCC(Cc4ccccc4)CC3)O[C@@H]2CO)cc1 | -5.81% |
| CCCCCn1c(=O)[nH]c2cc(C(=O)N3CCN(Cc4ccc5c(c4)OCO5)CC3)ccc2c1=O | -30.3% [at 16 µM] |
| CCc1cnc(N2[C@H](C#N)[C@H](c3ccc(C#Cc4ccccc4F)cc3)[C@H]2CO)s1 | -25% |
| Cc1ccc(C(=O)NCc2ccccn2)cc1S(=O)(=O)N1CCCCC1 | 12.6% |
| CCCn1c(=S)[nH]c2cc(C(=O)N3CCCC(C(=O)OCC)C3)ccc2c1=O (stereo unspecified) | -17.7% |
| CN(C(=O)c1cccc(NC(=O)Cc2cccc(NC(=O)C3CCCN(C(=O)C4CCC4)C3)c2)c1)C1CCC1 (stereo unspecified) | 44.8% [at 16 µM] |
| COc1ccc(S(=O)(=O)NC[C@@H]2CC[C@H]3[C@H](CN3Cc3cc(F)ccc3F)O2)cc1 | -7% |
| COCC(C)n1c(-c2ccc3c(c2)NC(=O)CO3)csc1=Nc1ccc(OC(F)F)cc1 (stereo unspecified) | -24.6% |
| C[C@@H]1CN([C@H](C)CO)C(=O)c2cccc(NS(=O)(=O)c3cn(C)cn3)c2O[C@H]1CN(C)C(=O)Nc1ccc(F)cc1 | 8.94% |
| O=C(N/N=C/c1ccc(-n2ccnc2)cc1)c1cccs1 | 64.2% |
| Cc1ccc(NC(=O)c2ccc(CN3CCc4ccccc4C3)cc2)cc1 | 33% |
| O=C(Nc1ccc(S(=O)(=O)N2CCCC2)cc1)c1ccc(CN2CCOCC2)cc1 | -13.4% |
| C=C(C)CN(CC)c1nc(N)c2c(N)nc3c(c2c1C#N)CC(=O)N3C12CC3CC(CC(C3)C1)C2 | -26.7% |
| CCc1nc(N2CCCCC2C)c2oc3ccccc3c2n1 (stereo unspecified) | -10.6% |

| SMILES | activity change, negative = inhibition |
| --- | --- |
| CCOc1ccc2c(c1)-c1c(ssc1=S)C(C)(C)N2C(=O)c1ccco1 | 23.5% |
| O=C(COC(=O)c1cccc(S(=O)(=O)N2CCOCC2)c1)NCc1ccccc1 | 0.395% |
| CC(C)OCCCNc1ncnc2c1[nH]c1ccccc12 | -15% |
| Cc1ccccc1OCCCCn1cnc2ccccc21 | 46.1% [at 15 µM] |
| COCC(=O)Nc1ccc2c(c1)C(=O)N(C)C[C@@H](OC)[C@H](C)CN(C(C)=O)[C@H](C)CO2 | -9.74% |
| CCN(CC)CCN(C(=O)c1cc(Cl)sc1Cl)c1nc2cc3c(cc2s1)OCO3 | 35.1% |
| O=C(C[C@@H]1C=C[C@@H](NC(=O)Nc2ccc3c(c2)OCO3)[C@H](CO)O1)NCc1ccc(F)cc1 | -6.97% |
| CCS(=O)(=O)N[C@H]1CC[C@@H](CC(=O)NCc2ccc(Cl)cc2)O[C@@H]1CO | 22.3% |
| O=C(Nc1cccc(F)c1)N[C@@H]1CC[C@H](CCNS(=O)(=O)c2cccc(Cl)c2)O[C@@H]1CO | 42.4% |
| COc1ccccc1CNC(=O)C[C@H]1C[C@@H]2c3cc(NC(=O)c4cccnc4)ccc3O[C@@H]2[C@@H](CO)O1 | -4.17% |
| O=C(C[C@H]1C[C@@H]2c3cc(NC(=O)C4CCOCC4)ccc3O[C@@H]2[C@@H](CO)O1)NCc1ccccc1F | 14% |
| COc1cccc(CNC(=O)C[C@@H]2C=C[C@H](NC(=O)C3CCC3)[C@H](CO)O2)c1 | 45.5% |
| C[C@@H]1CN([C@H](C)CO)C(=O)c2cccc(NS(=O)(=O)c3ccc(Cl)cc3)c2O[C@H]1CN(C)CC1CCCCC1 | 56.1% [at 30 µM] |
| COC(=O)c1ccc(NC(=O)c2ccc(CN3CCOCC3)cc2)cc1 | 12.6% |
| OC1(c2ccc(OC(F)F)cc2)CSC(=Nc2cccnc2)N1C1CC1 (stereo unspecified) | -12.4% |
| Cc1cc(Cl)c(S(=O)(=O)N2CCCC2)cc1OCC(=O)NC1CCCCC1 | -17.4% |
| COCCCn1c(-c2ccc(S(=O)(=O)N3CCOCC3)cc2)csc1=Nc1ccccc1 | 3.27% |
| CN(C)S(=O)(=O)c1ccc(C(=O)Nc2nc(-c3cccs3)cs2)cc1 | 7.84% |
| CCCC(=O)Nc1ccc2c(c1)C(=O)N(C)C[C@@H](OC)[C@@H](C)CN(Cc1nccs1)[C@@H](C)CO2 | -10.4% |
| COCC(=O)Nc1ccc2c(c1)C(=O)N(C)C[C@@H](OC)[C@@H](C)CN(C)[C@H](C)CO2 | 24.4% |
